The record followed here is PubChem BioAssay (EPA / NIEHS).

Values joined by “and” are separate entries in the source; they are usually repeats but may differ in a detail not shown here. Equal entries are not always repeated. Inconclusive results are not listed. Where a structure was tested more than once in an assay, its records may differ in their call. Active and inactive are the calls of the source. The calls were made as follows, unless noted: active = hit-call score of the fitted dose curve at least 0.9, where 1 is the maximum; inactive = score below 0.9.

By AC50 is commonly meant the concentration giving half of the maximal activity seen.

For assay [1], the target named is human Retinoid X Receptor beta (RXRb), RXRB (gene 6257) (UniProt P28702). As to the kind of experiment: ATG_RXRb_TRANS: Attagene TRANS-FACTORIAL HepG2 Assay for human Retinoid X Receptor beta (RXRb) (AID 2283013; active = hit-call score of the fitted dose curve at least 0.9, where 1 is the maximum). The method, boiled down:
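After a 24 h incubation with test chemical, transfected HepG2 cells carrying NR-Gal4 fusions and GAL4-UAS reporter transcription units yield RNA whose reporter cDNA is FAM-labelled, HpaI-cut and sized by capillary electrophoresis; increases over DMSO are scored.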

For assay [2], the target named is human Thyroid Receptor alpha (THRa1), THRA (gene 7067) (UniProt P10827). As to the kind of experiment: ATG_THRa1_TRANS: Attagene TRANS-FACTORIAL HepG2 Assay for human Thyroid Receptor alpha (THRa1) (AID 2283014; active = hit-call score of the fitted dose curve at least 0.9, where 1 is the maximum). The procedure, abridged:
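HepG2 cells transiently transfected with chimeric NR-Gal4 and GAL4-UAS reporter units, dosed 24 h. Reporter mRNA quantified by RT-PCR, fluorescent labeling, HpaI digestion and capillary electrophoresis; gain-of-signal fit versus DMSO.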

Read-out in assay [3]: E-selectin (Homo sapiens) (UniProt P16581)
The experiment in a line: BSK_3C_Eselectin: BioMAP Diversity Plus: 3C Assay for Eselectin Biomarker Activity (AID 2283015).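 As to outcome: cell surface E-selectin protein quantified by ELISA 24 h after dosing.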 Particulars: primary human endothelial cells (HUVEC); actives raise or lower the signal. The method, boiled down: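 Primary human umbilical vein endothelial cells (3C system), read 24 h after compound addition; E-selectin measured by ELISA. Bidirectional curve fitting against DMSO baseline; cytotoxicity by parallel SRB total-protein staining.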

Read-out in assay [4]: Interleukin-1 alpha (IL1a), IL1A (gene 3552)
As to the kind of experiment: BSK_BE3C_IL1a: BioMAP Diversity Plus: BE3C Assay for Interleukin-1 alpha (IL1a) Biomarker Activity (AID 2283016). Conditions: primary human bronchial epithelial cells; actives raise or lower the signal. The method, boiled down: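 Measured in human lung primary bronchial epithelial cells: IL-1a by ELISA at 24 h after dosing, with bidirectional fitting against DMSO.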

Read-out in assay [5]: Monocyte Chemoattractant Protein-1 (MCP1), CCL2 (gene 6347)
As to the kind of experiment: BSK_3C_MCP1: BioMAP Diversity Plus: 3C Assay for Monocyte Chemoattractant Protein-1 (MCP1) Biomarker Activity (AID 2283017). Conditions: primary human endothelial cells (HUVEC); actives raise or lower the signal. The method, boiled down:
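Human umbilical vein endothelial cells (3C system) exposed to chemicals for 24 h; MCP-1 quantified by ELISA against the DMSO baseline with bidirectional fitting, and parallel SRB staining used to assess cytotoxicity.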

Read-out in assay [6]: Monocyte Chemoattractant Protein-1 (MCP1), CCL2 (gene 6347)
As to the kind of experiment: BSK_4H_MCP1: BioMAP Diversity Plus: 4H Assay for Monocyte Chemoattractant Protein-1 (MCP1) Biomarker Activity (AID 2283018). Conditions: primary human endothelial cells (HUVEC); actives raise or lower the signal. The method, boiled down:
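Primary human umbilical vein endothelium is exposed to chemical for 24 h before MCP-1 is assayed by ELISA. Concentration-response fitted bidirectionally relative to DMSO.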

Read-out in assay [7]: Human Leukocyte Antigen - DR isotype (HLADR), HLA-DRA (gene 3122)
As to the kind of experiment: BSK_3C_HLADR: BioMAP Diversity Plus: 3C Assay for Human Leukocyte Antigen - DR isotype (HLADR) Biomarker Activity (AID 2283019).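 Also: ELISA of cell-surface HLA-DR on HUVEC 24 h after dosing.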 Particulars: primary human endothelial cells (HUVEC); actives raise or lower the signal. The method, boiled down:
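HUVEC monoculture, HLA-DR measured by ELISA 24 h after chemical dosing. Fitted bidirectionally against DMSO baseline; parallel SRB staining assessed cytotoxicity, with 3C proliferation read by SRB at 48 h.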

Read-out in assay [8]: Interleukin-8 (IL8), CXCL8 (gene 3576)
The experiment in a line: BSK_3C_IL8: BioMAP Diversity Plus: 3C Assay for Interleukin-8 (IL8) Biomarker Activity (AID 2283020). Particulars: primary human endothelial cells (HUVEC); actives raise or lower the signal. The procedure, abridged:
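Using DMSO-treated wells as the baseline, bidirectional curve fitting was applied to ELISA-measured IL-8 from human umbilical vein endothelial cultures sampled 24 h after compound addition.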

Read-out in assay [9]: Monokine induced gamma interferon (MIG), CXCL9 (gene 4283)
As to the kind of experiment: BSK_3C_MIG: BioMAP Diversity Plus: 3C Assay for Monokine induced gamma interferon (MIG) Biomarker Activity (AID 2283021). Conditions: primary human endothelial cells (HUVEC); actives raise or lower the signal. The procedure, abridged:
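ELISA-measured MIG in dosed HUVEC 3C cultures at 24 h, analysed by bidirectional fitting with DMSO defining baseline activity.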

Assay [10] addresses human Vitamin D Receptor (VDR), VDR (gene 7421) (UniProt P11473). As to the kind of experiment: ATG_VDR_TRANS: Attagene TRANS-FACTORIAL HepG2 Assay for human Vitamin D Receptor (VDR) (AID 2283022; active = hit-call score of the fitted dose curve at least 0.9, where 1 is the maximum). The method, boiled down: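 HepG2 cells were transiently transfected with GAL4-UAS reporter units and a chimeric VDR-Gal4 construct, then dosed for 24 hours. Reporter mRNA was quantified by RT-PCR, fluorescent labeling, HpaI digestion and capillary electrophoresis; gain of signal analysed vs DMSO.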

The nature of assay [11]: BSK_3C_SRB: Viability Assessment in the BioMAP Diversity Plus: 3C Assay (AID 2283023).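 Also: fitted both ways against DMSO so a hit may be signal rise or drop.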 Particulars: primary human endothelial cells (HUVEC). The method, boiled down: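 Human umbilical vein endothelial cells in the 3C system, treated 24 h. Total protein measured by 0.1% sulforhodamine B staining after 10% TCA fixation, read at 560 nm; bidirectional fit versus DMSO.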
Read-out in assay [12]: Matrix Metallopeptidase 1 (MMP1), MMP1 (gene 4312)
The experiment in a line: BSK_BE3C_MMP1: BioMAP Diversity Plus: BE3C Assay for Matrix Metallopeptidase 1 (MMP1) Biomarker Activity (AID 2283024). Conditions: primary human bronchial epithelial cells; actives raise or lower the signal. The method, boiled down:
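In this multiplexed primary-cell system, human bronchial epithelium received chemicals for 24 h before an ELISA for MMP1. Values reflect bidirectional fits normalised to the DMSO baseline.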

Assay [13] is described as follows: BSK_3C_Vis: BioMAP Diversity Plus: 3C Assay for Morphology Visualization (AID 2283025).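 Also: fitted both ways so gain or loss versus DMSO counts.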 Conditions: primary human endothelial cells (HUVEC). The method, boiled down:
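Light-microscopy morphology readout, 24 h exposure, human primary umbilical vein endothelium; analysed relative to DMSO with bidirectional fitting.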

Read-out in assay [14]: Pselectin, SELP (gene 6403)
The experiment in a line: BSK_4H_Pselectin: BioMAP Diversity Plus: 4H Assay for Pselectin Biomarker Activity (AID 2283026). Conditions: primary human endothelial cells (HUVEC); actives raise or lower the signal. The method, boiled down: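 Bidirectional fits against DMSO gave the endpoint. Cells: primary human umbilical vein endothelium, chemical-treated for 24 h before ELISA detection of P-selectin.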

A short description of assay [15]: BSK_BE3C_SRB: Viability Assessment in the BioMAP Diversity Plus: BE3C Assay (AID 2283028). Particulars: primary human bronchial epithelial cells. The procedure, abridged: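 Human bronchial epithelial primary cells in confluent culture, 24 h after chemical dosing; total protein by 0.1% SRB staining after 10% TCA fixation, read at 560 nm. Bidirectional fitting versus DMSO baseline.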

Read-out in assay [16]: Thrombomodulin, THBD (gene 7056)
As to the kind of experiment: BSK_3C_Thrombomodulin: BioMAP Diversity Plus: 3C Assay for Thrombomodulin Biomarker Activity (AID 2283029). Conditions: primary human endothelial cells (HUVEC); actives raise or lower the signal. The procedure, abridged:
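In a multiplexed primary-cell system, human umbilical vein endothelium received chemical and was assayed 24 h later for thrombomodulin by ELISA. Parallel cultures were SRB-stained (0.1% SRB after 10% TCA fixation, read at 560 nm) to flag cytotoxicity.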

Read-out in assay [17]: Urokinase-type plasminogen activator receptor (uPAR), PLAUR (gene 5329)
The experiment in a line: BSK_4H_uPAR: BioMAP Diversity Plus: 4H Assay for Urokinase-type plasminogen activator receptor (uPAR) Biomarker Activity (AID 2283030). Conditions: primary human endothelial cells (HUVEC); actives raise or lower the signal. The method, boiled down: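 Human umbilical vein endothelial cells in the 4H system, 24 h after chemical dosing. Cell-surface uPAR measured by ELISA, fitted in both directions versus DMSO; cytotoxicity checked by SRB total protein in parallel cultures.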

Read-out in assay [18]: Vascular endothelial growth factor receptor 2 (Homo sapiens) (UniProt P35968)
The experiment in a line: BSK_4H_VEGFRII: BioMAP Diversity Plus: 4H Assay for Vascular endothelial growth factor receptor 2 (VEGFR2) Biomarker Activity (AID 2283031).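 As to AC50: cell-surface VEGFR2 protein level quantified by ELISA.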 Particulars: primary human endothelial cells (HUVEC); actives raise or lower the signal. The procedure, abridged: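 Primary human umbilical vein endothelial cells (4H system), 24 h exposure; cell-surface VEGFR2 measured by ELISA. Bidirectional fitting versus DMSO; cytotoxicity checked in parallel by SRB total-protein staining.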

Read-out in assay [19]: Human Leukocyte Antigen - DR isotype (HLADR), HLA-DRA (gene 3122)
The experiment in a line: BSK_BE3C_HLADR: BioMAP Diversity Plus: BE3C Assay for Human Leukocyte Antigen - DR isotype (HLADR) Biomarker Activity (AID 2283032). Conditions: primary human bronchial epithelial cells; actives raise or lower the signal. The method, boiled down:
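BioMAP BE3C format: human bronchial epithelium, 24 h compound treatment, ELISA detection of HLA-DR, with bidirectional analysis relative to DMSO.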

A short description of assay [20]: BSK_4H_SRB: Viability Assessment in the BioMAP Diversity Plus: 4H Assay (AID 2283027).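 Also: cells exposed to compound for 24 h before staining.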 Conditions: primary human endothelial cells (HUVEC). The method, boiled down: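 Cytotoxicity readout: sulforhodamine B (0.1%) staining of total protein after 10% TCA fixation, measured at 560 nm in human umbilical vein endothelium at 24 h. DMSO set the baseline; fitting was bidirectional.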

E-selectin (Homo sapiens), sequence (P16581 whole entry, looked up): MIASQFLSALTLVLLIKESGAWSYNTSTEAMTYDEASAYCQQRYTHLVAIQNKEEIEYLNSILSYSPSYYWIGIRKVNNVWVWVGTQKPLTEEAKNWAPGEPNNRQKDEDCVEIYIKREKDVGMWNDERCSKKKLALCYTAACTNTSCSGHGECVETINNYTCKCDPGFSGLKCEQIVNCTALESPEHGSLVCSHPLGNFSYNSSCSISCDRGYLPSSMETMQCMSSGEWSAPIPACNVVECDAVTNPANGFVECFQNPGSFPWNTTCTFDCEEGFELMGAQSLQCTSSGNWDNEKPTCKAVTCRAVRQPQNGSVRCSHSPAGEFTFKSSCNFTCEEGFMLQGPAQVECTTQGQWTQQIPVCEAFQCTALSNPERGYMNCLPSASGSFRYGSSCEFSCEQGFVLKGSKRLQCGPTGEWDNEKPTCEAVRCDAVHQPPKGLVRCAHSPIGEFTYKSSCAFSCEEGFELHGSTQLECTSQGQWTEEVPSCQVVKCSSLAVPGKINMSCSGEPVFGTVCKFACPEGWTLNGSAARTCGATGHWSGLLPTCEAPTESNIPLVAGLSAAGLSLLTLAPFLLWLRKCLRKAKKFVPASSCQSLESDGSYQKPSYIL
human Thyroid Receptor alpha (THRa1), THRA (gene 7067), sequence (P10827 whole entry, looked up, the tested form may be a part): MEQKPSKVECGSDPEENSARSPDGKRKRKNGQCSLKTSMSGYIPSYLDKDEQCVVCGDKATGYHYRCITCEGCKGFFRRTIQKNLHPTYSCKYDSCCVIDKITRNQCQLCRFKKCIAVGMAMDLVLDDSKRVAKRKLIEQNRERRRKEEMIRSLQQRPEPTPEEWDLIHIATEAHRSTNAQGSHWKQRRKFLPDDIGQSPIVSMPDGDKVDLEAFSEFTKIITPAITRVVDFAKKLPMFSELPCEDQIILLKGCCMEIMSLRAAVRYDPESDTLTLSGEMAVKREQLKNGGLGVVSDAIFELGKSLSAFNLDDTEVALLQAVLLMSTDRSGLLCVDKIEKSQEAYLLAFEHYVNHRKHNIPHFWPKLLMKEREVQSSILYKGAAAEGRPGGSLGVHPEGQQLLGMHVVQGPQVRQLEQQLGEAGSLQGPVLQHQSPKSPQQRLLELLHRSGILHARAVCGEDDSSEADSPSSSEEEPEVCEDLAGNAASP
human Retinoid X Receptor beta (RXRb), RXRB (gene 6257), sequence (P28702 whole entry, looked up, the tested form may be a part): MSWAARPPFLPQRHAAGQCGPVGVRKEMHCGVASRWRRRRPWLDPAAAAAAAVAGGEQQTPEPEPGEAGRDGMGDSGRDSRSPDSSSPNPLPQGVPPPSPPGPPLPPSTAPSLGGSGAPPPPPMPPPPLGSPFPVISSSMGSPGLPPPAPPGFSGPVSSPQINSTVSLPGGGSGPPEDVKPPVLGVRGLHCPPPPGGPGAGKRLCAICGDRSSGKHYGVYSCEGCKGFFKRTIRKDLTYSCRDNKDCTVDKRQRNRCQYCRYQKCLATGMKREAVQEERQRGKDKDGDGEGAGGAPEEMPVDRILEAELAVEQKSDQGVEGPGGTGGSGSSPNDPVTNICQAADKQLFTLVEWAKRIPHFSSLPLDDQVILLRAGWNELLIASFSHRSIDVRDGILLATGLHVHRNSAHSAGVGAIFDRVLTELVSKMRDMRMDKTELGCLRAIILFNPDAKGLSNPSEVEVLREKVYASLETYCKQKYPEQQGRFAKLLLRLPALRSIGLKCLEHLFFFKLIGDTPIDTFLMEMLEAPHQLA
human Vitamin D Receptor (VDR), VDR (gene 7421), sequence (P11473 whole entry, looked up, the tested form may be a part): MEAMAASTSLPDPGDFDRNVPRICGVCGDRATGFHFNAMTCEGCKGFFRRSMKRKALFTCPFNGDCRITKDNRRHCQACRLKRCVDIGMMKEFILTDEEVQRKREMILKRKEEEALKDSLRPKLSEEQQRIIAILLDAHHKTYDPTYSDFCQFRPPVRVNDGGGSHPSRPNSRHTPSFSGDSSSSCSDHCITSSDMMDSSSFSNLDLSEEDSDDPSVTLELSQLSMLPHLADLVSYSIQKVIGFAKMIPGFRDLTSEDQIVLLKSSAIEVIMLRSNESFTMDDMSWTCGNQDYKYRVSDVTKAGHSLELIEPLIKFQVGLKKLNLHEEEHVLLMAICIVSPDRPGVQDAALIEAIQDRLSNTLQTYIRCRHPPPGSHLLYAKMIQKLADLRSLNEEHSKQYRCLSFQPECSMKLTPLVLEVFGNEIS

In the case of `O=C(F)C(F)(F)C(F)(F)C(F)(F)C(F)F`, the outcome in [1] was inactive.

Regarding `c1cc[nH]c1`, the outcome in assay [1] was inactive.

Take `O=C(O)c1cccc(C(=O)O)n1`: the outcome in assay [1] was inactive.

`CC(C)C=O`: in [1], the half-maximal activity concentration (AC50) was 100 µM (active). The molecule was called inactive in assay [2].

As to `C[C@]12CC[C@@H]3c4ccc(O)cc4CC[C@H]3[C@@H]1C[C@@H](O)[C@@H]2O`, the call in assay [1], in [2], in [3], in [4], in assay [5] and in assay [6] was inactive. The outcome in [7], in assay [8], in assay [9], in assay [10], in [11] and in assay [12] was inactive. In addition, the result in assay [13], in assay [14], in assay [15], in assay [16], in assay [17] and in assay [18] was inactive. Besides, the result in [19] was inactive.

Regarding `CCCCCCCCCCCC`, the call in assay [1], in assay [2], in assay [3], in assay [5], in assay [6] and in assay [7] was inactive. Also, the outcome in assay [8], in assay [9], in assay [12], in assay [14], in assay [15] and in assay [16] was inactive. Moreover, the result in assay [17] and in [18] was inactive. Further, the AC50 is 20 µM (active) in assay [3]; 9.52 µM (active) and 8.11 µM (active) in [4]; 31.1 µM (active) and 30.4 µM (active) in assay [11]; 36.5 µM (active) in assay [16]; 28 µM (active) in assay [18]; 5.83 µM (active) and 5.29 µM (active) in [19].

Take `FC(F)(F)C(F)(F)C(F)(F)Br`: the result in assay [1] and in assay [2] was inactive.

Regarding `Cc1cc(C(C)(C)C)c(O)c(C(C)(C)C)c1`, the half-maximal activity concentration (AC50) in [1] is 918 nM (active) and 88 nM (active). Besides, the outcome in assay [2] was inactive.

As for `O=C1C=CC(=O)N1c1cccc(N2C(=O)C=CC2=O)c1`, the call in assay [1] and in [2] was inactive.

Take `O=C(NCc1ncc(C(F)(F)F)cc1Cl)c1c(Cl)cccc1Cl`: the call in assay [1], in [2], in assay [3], in [4], in assay [5] and in [6] was inactive. Moreover, the result in assay [7], in [8], in assay [9], in assay [10], in assay [11] and in [12] was inactive. The result in assay [13], in [14], in assay [20], in [15], in assay [16] and in assay [17] was inactive. Further, the outcome in assay [18] and in assay [19] was inactive.

On to `CC(C)(c1ccc(Oc2ccc(N)cc2)cc1)c1ccc(Oc2ccc(N)cc2)cc1`, for which the molecule was called inactive in assay [1] and in assay [2].

For `O=P(O)(O)CCC(F)(F)C(F)(F)C(F)(F)C(F)(F)C(F)(F)C(F)(F)C(F)(F)C(F)(F)F`, the outcome in assay [1], in assay [2], in [3], in [4], in assay [5] and in assay [6] was inactive. The result in [7], in [8], in assay [9], in assay [10], in assay [11] and in [12] was inactive. Moreover, the result in assay [14], in assay [15], in assay [16], in assay [17], in assay [18] and in [19] was inactive. For the same molecule, the half-maximal activity concentration (AC50) in assay [11] was 47 µM (active); in assay [12] it was 11.5 µM (active).
